Assay results from PubChem BioAssay (NCI).
Compounds without any hit were thinned out: in the full panel of roughly 83,000, 20% have a hit.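 Treatment: one concentration, 48 hours, 96-well format. Scoring: percent growth, with anything below 10 considered active.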 The source made the active and inactive calls.

Legend:
Assay in all cases: NCI-60 one-dose screen, 48 h (100 = growth as untreated, 0 = no growth, -100 = all killed)
Settings in all cases: 10 µM unless noted
[1] = tested on: DU-145 prostate
[2] = tested on: K-562 leukemia
[3] = tested on: MALME-3M melanoma
[4] = tested on: MDA-MB-231 breast
[5] = tested on: RXF 393 renal
[6] = tested on: SF-268 CNS
[7] = tested on: SF-295 CNS
[8] = tested on: SF-539 CNS
[9] = tested on: UACC-257 melanoma
[10] = tested on: M14 melanoma
[11] = tested on: HCT-15 colon
[12] = tested on: HT29 colon
[13] = tested on: SNB-75 CNS
[14] = tested on: SNB-19 CNS
[15] = tested on: U251 CNS
[16] = tested on: PC-3 prostate
[17] = tested on: SK-MEL-5 melanoma
[18] = tested on: UACC-62 melanoma
[19] = tested on: LOX IMVI melanoma
[20] = tested on: SK-MEL-28 melanoma

Measured: growth

O=C1c2ccccc2OC=C(c2ccccc2)N1CCCCNc1ccc(F)cc1
inactive: [1] 98.9% | [2] 68.1% | [3] 82.3% | [4] 74.9% | [5] 97.9% | [6] 78.3% | [7] 86% | [8] 100% | [9] 83.6% | [10] 76.7% | [11] 90.3% | [12] 76.9% | [13] 90.7% | [14] 87.3% | [15] 81.8% | [16] 47.2% | [17] 94.3% | [18] 76.3% | [19] 86.1% | [20] 104%

COc1ccc(C[C@H](N)C(=O)N[C@@H]2[C@@H](CO)OC(n3cnc4c(N(C)C)ncnc43)[C@@H]2O)cc1 (stereo not given in full)
inactive: [11] 71.6%
active: [1] -7.63% | [2] -11.4% | [3] -78.1% | [4] -10.1% | [5] -86.6% | [6] -42.5% | [7] -43% | [8] -42.9% | [9] -64.7% | [10] -85.5% | [12] -63.8% | [13] -40.7% | [14] -4.27% | [15] -91.6% | [16] -6.6% | [17] -96.6% | [18] -81.3% | [19] -61.9% | [20] -64.4%

O=C(CSc1nnc(-c2ccccc2)o1)Nc1ccc(C(=O)/C=C/c2ccccc2)cc1
inactive: [1] 62.7% | [3] 69.8% | [4] 83.9% | [5] 93.1% | [6] 65.8% | [7] 77.3% | [8] 84.7% | [9] 113% | [10] 66.4% | [11] 25.8% | [12] 32.4% | [13] 33.5% | [14] 64.9% | [15] 44.1% | [16] 77% | [17] 78.9% | [18] 82.3% | [19] 24.4% | [20] 97%
active: [2] 8.02%

CCN1CCN(Cc2ccc(NC(=O)Nc3cccc(-n4ccc5c(NC(=O)c6ccccc6)nccc54)c3)cc2C(F)(F)F)CC1
inactive: [1] 88.8% | [2] 49.3% | [3] 64% | [4] 82% | [5] 79.5% | [6] 85.3% | [7] 55.7% | [8] 81.1% | [9] 73.9% | [10] 76% | [11] 77% | [12] 75.1% | [13] 80.2% | [14] 89.8% | [15] 76.3% | [16] 66.4% | [17] 43.1% | [18] 68% | [19] 85% | [20] 82.8%

COc1cc(-c2nc(N)n(CC(=O)Nc3ccc(/C(C)=N\O)cc3)n2)cc(OC)c1OC
inactive: [1] 108% | [2] 96.1% | [3] 96.7% | [4] 103% | [5] 105% | [6] 93.5% | [7] 101% | [8] 97.1% | [9] 63.7% | [10] 101% | [11] 101% | [12] 86.4% | [13] 74.1% | [14] 99.9% | [15] 85.8% | [16] 76.7% | [17] 97.9% | [18] 83.6% | [19] 99.6% | [20] 94.2%

O=C(O)c1ccc(-c2nn(-c3ccc(C(=O)O)cc3)cc2/C=N/Nc2c(F)c(F)cc(F)c2F)cc1
inactive: [1] 105% | [2] 105% | [3] 93.7% | [4] 105% | [5] 112% | [6] 93.2% | [7] 102% | [8] 102% | [9] 95.7% | [10] 96.6% | [11] 107% | [12] 99.6% | [13] 105% | [14] 110% | [15] 104% | [16] 101% | [17] 107% | [18] 106% | [19] 100% | [20] 104%

OCCOCC(F)(F)F
inactive: [1] 109% | [2] 97.2% | [3] 99.6% | [4] 124% | [5] 113% | [6] 102% | [7] 103% | [8] 96.7% | [9] 118% | [10] 112% | [11] 108% | [12] 105% | [13] 88.3% | [14] 117% | [15] 105% | [16] 97.8% | [17] 107% | [18] 113% | [19] 112% | [20] 98.5%

O=C(COc1ccc(Cl)cc1)N1CCN(Cc2ccc3c(c2)OCO3)CC1
inactive: [1] 113% | [2] 84.8% | [3] 98.4% | [4] 87.2% | [5] 109% | [6] 95.9% | [7] 95.4% | [8] 104% | [9] 103% | [10] 111% | [11] 96.8% | [12] 112% | [13] 102% | [14] 95.6% | [15] 94.3% | [16] 90.3% | [17] 97.7% | [18] 81.8% | [19] 89.5% | [20] 116%
